Assay outcomes (PubChem)
FLuc inh = Photinus pyralis luciferase inhibition; P08659; 76,000 tested, 2.5% active; purified P. pyralis luciferase, luminescence, biochemical; Potency, µM (doses to about 115 µM), usual class: inhibitors; note: nearly all actives have a fitted effect of over 65% in size
Target sequence (P08659 whole entry, looked up): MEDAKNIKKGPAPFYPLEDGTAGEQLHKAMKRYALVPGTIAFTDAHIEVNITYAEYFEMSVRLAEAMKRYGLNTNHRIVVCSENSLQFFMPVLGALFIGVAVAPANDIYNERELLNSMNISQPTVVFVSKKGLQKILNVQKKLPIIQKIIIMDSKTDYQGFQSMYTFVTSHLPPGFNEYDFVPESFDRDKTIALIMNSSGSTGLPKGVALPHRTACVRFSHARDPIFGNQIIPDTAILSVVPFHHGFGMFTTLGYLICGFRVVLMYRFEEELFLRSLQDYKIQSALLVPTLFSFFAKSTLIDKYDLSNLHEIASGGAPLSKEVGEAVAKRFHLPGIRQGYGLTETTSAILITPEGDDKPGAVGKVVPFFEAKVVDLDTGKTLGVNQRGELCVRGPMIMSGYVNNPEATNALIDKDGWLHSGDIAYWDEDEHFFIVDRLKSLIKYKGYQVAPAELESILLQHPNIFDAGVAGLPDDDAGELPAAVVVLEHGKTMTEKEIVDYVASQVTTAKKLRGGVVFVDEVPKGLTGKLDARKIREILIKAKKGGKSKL
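Luminescence read by CCD imaging after purified firefly luciferase (10nM final) was added to substrate buffer holding 10uM D-luciferin and 10uM ATP, pH 7.5, pre-dosed with compound.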
hNpr1 antagonist = blocks ANP-stimulated signaling of human Npr1 receptor; 76,000 tested, 1.6% active; HEK293 hNpr1 GloSensor cGMP, ANP-stimulated luminescence; AID 1347048; Potency, µM (series often up to 46.3 µM), for inactives: at the highest dose activity change, negative = inhibition, most hits filed as inhibitors; P16066; calls by dose curve; note: nearly all actives have a fitted effect of over 60% in size
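Compound pre-incubated 30 min at room temperature on GloSensor-loaded HEK293 cells stably carrying hNpr1 and the pGS-40F cGMP biosensor. Stimulation uses hNppA at 0.1 nM final; luminescence is taken at baseline and 20 min post-agonist.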
NIH3T3 tox = NIH 3T3 cell cytotoxicity; Potency, µM (doses to about 96.7 µM), inactives show top-dose activity change, negative = cytotoxicity, actives largely listed as inhibitors; NIH 3T3 viability, CellTiter-Glo ATP luminescence, 48-72 h; AID 1345082; 94,000 tested, 4.3% active; note: nearly all actives have a fitted effect of over 55% in size
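Cytotoxicity was measured by CellTiter-Glo ATP luminescence after 48 or 72 h compound exposure at 37 °C. Mouse NIH 3T3 fibroblasts were seeded at 400 cells/well and dosed by 23 nL pin transfer.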
HEK cytotox = HEK 293 cell cytotoxicity. HEK 293 viability, ATP luminescence (CellTiter-Glo), 48-72 h. 94,000 tested, 6.6% active. AID 1345083. Potency, µM (series often up to 115 µM), inactives show top-dose activity change, negative = cytotoxicity, hits mostly inhibitors; note: nearly all actives have a fitted effect of over 60% in size
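HEK 293 cells seeded at 250 cells/well were exposed to compound for 48 or 72 hr at 37 degree Celsius. Viability taken as ATP content by CellTiter-Glo luminescence.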
Active calls of the source: *; i = inactive; u = inconclusive; x = no result shown; [ ] = another dose, or the depositor's remark. Sampled rows, rich in hits. Any-hit rate of the full collection: about 11%. Unless noted, calls come from the whole dose curve; as a rule, active = well fitted curve in the direction sought with a large enough effect; inconclusive = small, poorly fitted or top-dose-only effect, or another doubt; inactive = no such curve, though single readings can be large; an effect the other way counts as inactive or inconclusive. % is set by controls: 0 for no effect and ±100 for the full control effect; potency is the fitted concentration of half-maximal effect.

SMILES	FLuc inh	hNpr1 antagonist	NIH3T3 tox	HEK cytotox
O=C(c1ccc(-c2ccccc2)cc1)N1C[C@@H]2C[C@H](C1)c1ccc(NS(=O)(=O)c3cccc(F)c3)c(=O)n1C2	u	-6%	u	50µM*
CC(C)[C@@H]1CN(C(=O)c2cc(N3CCCCC3)ccc2Cl)C[C@H]1N(C)C	i	0%	u	40µM*
Fc1cccc(CN2CCO[C@@H](COc3ccccn3)[C@@H]2c2ccccc2)c1	x	x	35µM*	u
Cc1ccccc1C(=O)N1CC(N2C(=O)c3c(c(C)nn3-c3ccccc3)C2C(C)C)C1 (stereo unspecified)	x	x	u	50µM*
COc1ccccc1NC(=O)Cn1c(-c2ccccc2)nc(C)c(CCO)c1=O	i	-12%	u	35µM*
CN1c2cc(C(=O)NCc3ccc(F)cc3)ccc2C(=O)N2CCCCCC21 (stereo unspecified)	i	-20%	-24%	u
COc1ccccc1CNc1ncncc1-c1nc(-c2ccccc2)no1	i	-8%	2%	2%
CNC(=O)c1cc(C)nc2onc(C3CCN(C(=O)Nc4ccccc4)CC3)c12	x	x	-13%	-3%
COc1ccccc1-c1cccc(CN2CCC(NC(=O)Cc3ccc(F)cc3)CC2)c1	x	x	32µM*	u
Cc1nc([C@H]2CCN(Cc3cn(C)c4ccccc34)C[C@H]2NC(=O)C2CC2)n[nH]1	i	7%	-13%	-23%
COc1ccc(-c2ccc3c(n2)CN(Cc2ccc(F)cc2)C(=O)CO3)cc1	i	u	u	u
O=C(COc1ccc(Cl)cc1)N1CCN(c2cc(-c3cccs3)[nH]n2)CC1	i	-17%	22µM*	u
CO[C@H]1CN(C(C)C)[C@H]1C1CCN(C(=O)C2CC=CC2)CC1	x	x	-22%	-23%
COc1ccccc1-c1cccc(CN2CCCC(C(=O)N3CCC(c4ccccc4)CC3)C2)c1 (stereo unspecified)	x	x	u	40µM*
COc1ccc(NC(=O)c2ccc3c(c2)C2(CCCN(C)C2)CN3C)cc1 (stereo unspecified)	i	0%[70.6 µM]	u	u
O=C(NC[C@H]1O[C@H](Cc2cc(-c3ccc(F)cc3)on2)CC[C@@H]1O)c1ccccc1F	22µM*	u	-26%[138 µM]	-30%[172 µM]
COc1ccccc1CN1CCC[C@H]1c1nc(-c2ccc(F)cn2)no1	i	4%[70.6 µM]	-21%[174 µM]	18µM*
COc1ccccc1C(=O)N1CCN(c2ccc3nnc(C)n3n2)CC1	x	x	-29%[138 µM]	-17%[172 µM]
COc1cccc(N2C(=O)NC(=NC3CCCCC3)C23CCN(Cc2ccsc2)C3)c1 (stereo unspecified)	x	x	-17%	-14%
O[C@@H]1C[C@@H](c2nc(-c3ccc4c(c3)OCO4)no2)N(CCCc2ccccc2)C1	35µM*	-4%[70.6 µM]	u	u
O=C(Cc1ccc(F)cc1)N1CCn2c(nn(-c3ccc(F)cc3)c2=O)C1	i	-11%	u	u
COc1ccc(CN2CCCC(c3cc(=O)[nH]c(C)n3)C2)c(OC)c1C (stereo unspecified)	i	5%	u	45µM*
O=C(CNC(=O)c1cccc(-c2ccc(C(F)(F)F)cc2)c1)NCCc1ccc(Cl)cc1	x	x	-23%	16µM*
Cc1nc(CN2Cc3nc(N(C)c4ccccc4)ccc3OCC2=O)cs1	i	u	u	u
CC(C)NC(=O)N1CCCC(c2nn(C)c(=O)n2Cc2ccccc2)C1 (stereo unspecified)	x	x	-15%	-7%
SMILES	FLuc inh	hNpr1 antagonist	NIH3T3 tox	HEK cytotox
COc1ccccc1C(=O)N1CCN(c2nccc(Nc3ccccc3Cl)n2)CC1	x	x	28µM*	u
Cc1nn2c(c1-c1cccc3cn[nH]c13)N(C(=O)c1cccc(Cl)c1)CCC2	i	-1%[70.6 µM]	u	50µM*
Cc1nnc2ccc(N3CCC(NC(=O)Cc4ccc(F)cc4)CC3)nn12	x	x	-17%	i
Cc1ccc(C(=O)N2CCC3(CC2)NC(=O)N(c2cccc(Cl)c2)N3)c(C)c1	i	0%	u	u
O=C(c1ccc2ncccc2c1)N1CCCN(c2cc(-c3ccc(Cl)cc3)[nH]n2)CC1	i	u	u	35µM*
O=C(N[C@@H]1C[C@@H]2CO[C@H](c3ccccc3)C[C@@H]2C1)c1ccc2c(c1)OCCCO2	x	x	-30%	u
O=C(NC1CCCN(Cc2ccc(-c3cncnc3)cc2)C1)c1ccc(Cl)nc1 (stereo unspecified)	x	x	-24%	u
Oc1ccc(NCCN2CCCC2)cc1	x	x	45µM*	u
COc1ccc(-c2cnc([C@@H]3COCCN3Cc3ccccc3)[nH]2)cc1	i	-22%[70.6 µM]	u	u
COc1ccc(F)cc1-c1ccc(CN2CCCCC2C(=O)N2CCN(c3ncccn3)CC2)cc1 (stereo unspecified)	x	x	u	45µM*
COC(=O)CNC(=O)N1CCC2(CC1)N(Cc1ccccc1)C(=O)CS2(=O)=O	x	x	-25%	-8%
O=C(NCCc1ccccc1F)C1CCN(c2nccc(Nc3ccccc3F)n2)CC1	x	x	u	32µM*
CC(C)n1cc2cc(C(=O)NC3CCCCCC3)sc2c1	i	-14%	u	u
COCCn1cc(C(=O)NC2CCCc3c2[nH]c2ccccc32)c2ccccc2c1=O (stereo unspecified)	i	-6%	u	45µM*
COCC(=O)NC1CCC12CCN(S(=O)(=O)c1ccc3c(c1)CCC3)CC2 (stereo unspecified)	x	x	-17%	i
Cc1ccc(Nc2ccnc(N3CCCC(C(=O)NCC4CCCCCC4)C3)n2)cc1 (stereo unspecified)	x	x	u	28µM*
Cc1ccc(C(=O)NCCn2ccn3nc(-c4ccc(F)cc4)cc3c2=O)cc1F	i	-21%	-29%	u
CCOC(=O)C1CCCN(C(=O)c2cn3cc(-c4cccc(C(F)(F)F)c4)sc3n2)C1 (stereo unspecified)	x	x	-31%	-16%
O=C1CO[C@H]2CN(Cc3ccccc3F)C[C@H]2N1c1ccccc1	i	-4%[70.6 µM]	u	79µM*
COC1CN(c2cccc(F)c2)C12CCN(CC1CCCCC1)CC2 (stereo unspecified)	i	3%	u	u
CCCNC(=O)CC(c1ccc(F)cc1)c1c[nH]c2ccccc12 (stereo unspecified)	i	-12%	u	u
O=C(N[C@H]1CCN2C(=O)c3cc(-c4ccsc4)ccc3NC(=O)[C@H]12)c1cccs1	i	-17%[70.6 µM]	u	u
COc1ccc(F)cc1-c1ccc(CN2CCC(NC(=O)c3cccc(Cl)c3)C2)cc1 (stereo unspecified)	x	x	22µM*	22µM*
O=C1CC2(CCN(C(=O)c3ccc4c(c3)OCO4)CC2)Oc2cc(Cl)ccc21	i	-8%	u	45µM*
